Sampled rows, rich in hits. Any-hit rate of the full collection: about 1.9%.
BaF3 parental – counter-screen for JAK2V617F inhibitors: parental Ba/F3 viability inhibitors; inhibition, % at 5.6 µM; AID 1486; 1.1% of 220,000 active; CellTiter-Glo ATP luminescence;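 active = inhibition above a per-campaign cutoff, the mean inhibition of all tested compounds plus 3 SD, cut at about 27% in these data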;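 also: 0% = DMSO wells and 100% = JAK Inhibitor I control wells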
IEC-6 cytotox – counter-screen for KLF5 inhibitors: cytotoxicity in IEC-6 cells | IEC-6 cytotoxicity, luminescence viability | inhibition, % at 5 µM | 0.78% of 290,000 active;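 also: 0% = plate median of test compound wells and 100% = cytotoxic reference compound wells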
KLF5 inh – inhibitors of KLF5 expression; DLD-1 KLF5 promoter-luciferase reporter, luminescence; inhibition, % at 5 µM; 0.23% of 290,000 active; AID 1700;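 active = inhibition above a per-plate limit of that plate's mean compound inhibition plus 3 SD, cut at about 60% in these data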;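 also: 0% = DMSO wells and 100% = LY294002 at 200 µM; higher means less KLF5 promoter-driven luciferase light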
Ba/F3 V617F tox – reduce viability of Ba/F3 cells dependent on JAK2V617F; Ba/F3 EpoR-JAK2V617F viability, ATP luminescence; 1.1% of 220,000 active; inhibition, % at 5.6 µM;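 active = inhibition above the campaign mean plus 3 SD over all tested compounds, cut at about 24% in these data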;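 also: cytokine-independent growth of Ba/F3 cells driven by EpoR plus mutant JAK2; 0% = DMSO-treated cells and 100% = JAK inhibitor I control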
APP transl inh – APP translation inhibition. SH-SY5Y APP 5'UTR-luciferase reporter, luminescence. inhibition, % at 2 µM. 0.82% of 190,000 active;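 active = inhibition above a set limit, derived from the sample mean plus 3 SD, cut at about 45% in these data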
IEC-6 tox confirm – confirmation of cytotoxic compounds in rat IEC-6 intestinal epithelial cells. shares compounds with IEC-6 cytotox. IEC-6 rat intestinal epithelial viability, luminescence. inhibition, % at 5 µM. 63% of 1,900 active;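 also: 0% = vehicle and 100% = reference cytotoxic drug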
An asterisk follows results filed as active; / = not tested or not shown. Rule as the data show it, unless noted: active = inhibition above about 22%; inactive = the rest.

SMILES | BaF3 parental | IEC-6 cytotox | KLF5 inh | Ba/F3 V617F tox | APP transl inh | IEC-6 tox confirm
C=CCn1c(C)cc(C2=NNC(=NC(C)(C)C)SC2)c1C | 0 | 1 | -27 | 2 | -128 | /
COc1ccccc1NC(=O)c1nc(S(=O)(=O)Cc2ccccc2)ncc1Cl | / | 100* | 59 | / | / | 16
CCOc1ccc(Nc2cc(C)c3ccccc3n2)cc1 | / | 2 | -27 | / | / | /
COc1ccc(C(=O)CSc2ncnc3nc[nH]c23)cc1 | 4 | -4 | -32 | 0 | / | /
O=S(=O)(O)c1cccc2c(N=Nc3ccc(O)c4ncccc34)cccc12 | / | -6 | -20 | / | / | /
NNC(=O)c1[nH]c2ccc([N+](=O)[O-])cc2c1-c1ccccc1 | / | 91* | -3 | / | / | -3
Cc1nc2ccc(NC(=O)c3cncc(Br)c3)cc2s1 | 60* | 88* | 39 | 80* | / | -4
Cc1ccc(S(=O)(=O)c2ncccc2[N+](=O)[O-])cc1 | / | 101* | 25 | / | / | 2
CCOC(=O)c1[nH]c(C)c(C(=O)Nc2cc(OC)ccc2OC)c1C | 75* | 86* | 60 | 75* | 91* | 61*
COc1cccc(-n2nc(C(N)=O)c(O)cc2=O)c1 | 3 | -1 | -18 | 1 | -3 | /
Oc1ccc(/C=N/N=C/c2ccc(O)c(O)c2)cc1O | / | 4 | -24 | / | / | /
CN(C)c1ccc(P(=O)(OCc2ccccc2)C(O)c2ccncc2)cc1 (centres undefined) | 5 | 3 | 0 | 4 | -2 | /
Brc1ccc(CSc2nnc(-c3ccccn3)n2Cc2ccco2)cc1 | 10 | 28* | 5 | 1 | 4 | 22
CCCN(CCC)CCCNS(=O)(=O)c1cc(Br)cc2c1N(C(C)=O)CC2 | 4 | 1 | -6 | 0 | -1 | /
O=[N+]([O-])c1ccc2c(c1N1CCCCC1)=NC1(CCCCC1)[N+]=2[O-] | 0 | -7 | -21 | -5 | / | /
Brc1ccccc1-c1nnc(SCc2nc3ccccc3s2)o1 | 5 | -3 | -21 | -3 | -81 | /
CCN(CC(=O)NCc1cccs1)C(=O)c1cc(S(=O)(=O)N2CCOCC2)ccc1C | 6 | -5 | -26 | 3 | 12 | /
CCc1ccc(NC(=O)c2nc(S(=O)(=O)Cc3ccccc3)ncc2Cl)cc1 | / | 88* | 15 | / | / | 7
Cc1cc(C)n(/N=C/c2cccs2)c(=O)c1C#N | 2 | 71* | -31 | 3 | 0 | 5
S=c1[nH]nc(-c2ccc(Br)cc2)n1-c1ccc(Br)cc1 | / | -2 | -45 | / | / | /
O=C(O)CSc1cc(NS(=O)(=O)c2ccc(Cl)cc2)c2ccccc2c1O | / | 57* | -42 | / | / | -3
CS(=O)(=O)/C(C#N)=C\c1cnc(S(=O)(=O)c2ccccc2)s1 | / | 36* | -21 | / | / | 9
CCOC(=O)C1(CCc2ccccc2)CCN(C(=O)c2ccoc2)CC1 | 3 | -2 | -12 | 6 | -1 | /
COc1ccc(CC(=O)N2N=C(c3ccncc3)CC2(O)C(F)(F)F)cc1 (centres undefined) | 25 | 24* | 28 | 5 | 2 | 30*
Cc1ccc(S(=O)(=O)Nc2ccccc2-c2ccccc2)cc1 | 71* | 55* | 54 | 69* | 90* | 51*
SMILES | BaF3 parental | IEC-6 cytotox | KLF5 inh | Ba/F3 V617F tox | APP transl inh | IEC-6 tox confirm
CCOc1ccccc1NC(=O)c1nc(S(=O)(=O)Cc2ccccc2)ncc1Cl | / | 99* | 34 | / | / | 11
CCOC(=O)c1cc2c(ccn2C)n1Cc1cc(C)ccc1C | 9 | 46* | -17 | 0 | 20 | 25*
COc1cc2c(cc1OC)C(c1cccs1)N(C(=O)c1cccnc1)CC2 (centres undefined) | 46* | 46* | 40 | 46* | 45* | 34*
CCOC(=O)C1(Cc2cccc(OC)c2)CCN(Cc2cnc(SC)nc2)CC1 | 10 | -5 | -20 | 1 | -8 | /
COC(=O)c1cc2ccsc2n1Cc1nc(-c2cccc(Cl)c2)oc1C | -1 | -3 | -6 | -5 | -3 | /
CCOC(=O)C1=C(C)NC(SC)=C(C#N)C1CC(C)C (centres undefined) | 81* | 70* | 52 | 85* | / | 56*
COc1cc(/C=C/c2nc3ccccc3c(=O)[nH]2)cc(OC)c1OC | / | 61* | 32 | / | / | 71*
COc1ccc(OC)c(-c2csc(NC(=O)c3ccc(F)cc3)n2)c1 | / | 34* | 19 | / | / | 16
O=C(c1ccc([N+](=O)[O-])o1)N1CCc2ccccc21 | / | 30* | -61 | / | / | 5
Cc1ccc2nc(C)c(CN3CCN(c4ccc([N+](=O)[O-])cc4Cl)CC3)n2c1 | / | 26* | -7 | / | / | 47*

Compound activity (PubChem BioAssay)
